# Experimental data from publication PMC11062922 (Nature Chemical Biology, 2023).
# Read-outs that look alike come from different tables or passages of the source.
# Experiments:
# NTRK1 = details: read-out: apparent Kd, n = 1
# NUAK2 = details: read-out: apparent Kd, n = 1
# [1] = compound concentrations:100 nM and 1000 nM (sheet 'Lestaurtinib' of Supplementary Table 1),run:Lestaurtinib_02765_R2,Plate:MR026
# [2] = compound concentrations:100 nM and 1000 nM (sheet 'Lestaurtinib' of Supplementary Table 1),run:Lestaurtinib_02766_R2,Plate:MR027
# [3] = compound concentrations:100 nM and 1000 nM (sheet 'Lestaurtinib' of Supplementary Table 1),run:Lestaurtinib_02768_R1,Plate:MR028
# [4] = compound concentrations:100 nM and 1000 nM (sheet 'Lestaurtinib' of Supplementary Table 1),run:Lestaurtinib_02768_R2,Plate:MR028
# [5] = compound concentrations:100 nM and 1000 nM (sheet 'Lestaurtinib' of Supplementary Table 1),run:Lestaurtinib_02795_R1,Plate:MR022
# [6] = compound concentrations:100 nM and 1000 nM (sheet 'Lestaurtinib' of Supplementary Table 1),run:Lestaurtinib_02795_R2,Plate:MR022
# [7] = compound concentrations:100 nM and 1000 nM (sheet 'Lestaurtinib' of Supplementary Table 1),run:Lestaurtinib_02802_R3,Plate:MR029
# [8] = compound concentrations:100 nM and 1000 nM (sheet 'Lestaurtinib' of Supplementary Table 1),run:Lestaurtinib_02896_R2,Plate:MR030
substance,measurement,setting,value
Lestaurtinib,potency estimated from few doses,"NTRK1; compound concentrations:100 nM and 1000 nM (sheet 'Lestaurtinib' of Supplementary Table 1),run:Lestaurtinib_02748_R2,Plate:MR024",951 nM
same,potency estimated from few doses,"NTRK1; compound concentrations:100 nM and 1000 nM (sheet 'Lestaurtinib' of Supplementary Table 1),run:Lestaurtinib_02752_R1,Plate:MR025",2130 nM
same,potency estimated from few doses,NTRK1; [1],528 nM
same,potency estimated from few doses,NTRK1; [2],1650 nM
same,potency estimated from few doses,"NTRK1; compound concentrations:100 nM and 1000 nM (sheet 'Lestaurtinib' of Supplementary Table 1),run:Lestaurtinib_02766_R3,Plate:MR027",1440 nM
same,potency estimated from few doses,NTRK1; [3],628 nM
same,potency estimated from few doses,NTRK1; [4],897 nM
same,potency estimated from few doses,NTRK1; [5],852 nM
same,potency estimated from few doses,NTRK1; [6],1240 nM
same,potency estimated from few doses,"NTRK1; compound concentrations:100 nM and 1000 nM (sheet 'Lestaurtinib' of Supplementary Table 1),run:Lestaurtinib_02802_R1,Plate:MR029",896 nM
same,potency estimated from few doses,NTRK1; [7],943 nM
same,potency estimated from few doses,NTRK1; [8],935 nM
same,potency estimated from few doses,"NTRK1; compound concentrations:100 nM and 1000 nM (sheet 'Lestaurtinib' of Supplementary Table 1),run:Lestaurtinib_03172_R1,Plate:MR031",1440 nM
same,potency estimated from few doses,"NTRK1; compound concentrations:100 nM and 1000 nM (sheet 'Lestaurtinib' of Supplementary Table 1),run:Lestaurtinib_03172_R2,Plate:MR031",662 nM
same,potency estimated from few doses,"NTRK1; compound concentrations:100 nM and 1000 nM (sheet 'Lestaurtinib' of Supplementary Table 1),run:Lestaurtinib_03260_R1,Plate:MR033",898 nM
same,potency estimated from few doses,"NTRK1; compound concentrations:100 nM and 1000 nM (sheet 'Lestaurtinib' of Supplementary Table 1),run:Lestaurtinib_03260_R2,Plate:MR033",635 nM
same,potency estimated from few doses,"NUAK2; compound concentrations:100 nM and 1000 nM (sheet 'Lestaurtinib' of Supplementary Table 1),run:Lestaurtinib_02339_R1,Plate:MR001",489 nM
same,potency estimated from few doses,"NUAK2; compound concentrations:100 nM and 1000 nM (sheet 'Lestaurtinib' of Supplementary Table 1),run:Lestaurtinib_02339_R2,Plate:MR001",23.7 nM
same,potency estimated from few doses,"NUAK2; compound concentrations:100 nM and 1000 nM (sheet 'Lestaurtinib' of Supplementary Table 1),run:Lestaurtinib_02339_R3,Plate:MR001",373 nM
same,potency estimated from few doses,"NUAK2; compound concentrations:100 nM and 1000 nM (sheet 'Lestaurtinib' of Supplementary Table 1),run:Lestaurtinib_02364_R3,Plate:MR002",260 nM
same,potency estimated from few doses,"NUAK2; compound concentrations:100 nM and 1000 nM (sheet 'Lestaurtinib' of Supplementary Table 1),run:Lestaurtinib_02367_R1,Plate:MR003",873 nM
same,potency estimated from few doses,"NUAK2; compound concentrations:100 nM and 1000 nM (sheet 'Lestaurtinib' of Supplementary Table 1),run:Lestaurtinib_02367_R2,Plate:MR003",382 nM
same,potency estimated from few doses,"NUAK2; compound concentrations:100 nM and 1000 nM (sheet 'Lestaurtinib' of Supplementary Table 1),run:Lestaurtinib_02381_R1,Plate:MR004",394 nM
same,potency estimated from few doses,"NUAK2; compound concentrations:100 nM and 1000 nM (sheet 'Lestaurtinib' of Supplementary Table 1),run:Lestaurtinib_02381_R2,Plate:MR004",113 nM
same,potency estimated from few doses,"NUAK2; compound concentrations:100 nM and 1000 nM (sheet 'Lestaurtinib' of Supplementary Table 1),run:Lestaurtinib_02407_R2,Plate:MR005",70.6 nM
same,potency estimated from few doses,"NUAK2; compound concentrations:100 nM and 1000 nM (sheet 'Lestaurtinib' of Supplementary Table 1),run:Lestaurtinib_02422_R1,Plate:MR006",77.8 nM
same,potency estimated from few doses,"NUAK2; compound concentrations:100 nM and 1000 nM (sheet 'Lestaurtinib' of Supplementary Table 1),run:Lestaurtinib_02422_R2,Plate:MR006",44.9 nM
same,potency estimated from few doses,"NUAK2; compound concentrations:100 nM and 1000 nM (sheet 'Lestaurtinib' of Supplementary Table 1),run:Lestaurtinib_02437_R1,Plate:MR007",140 nM
same,potency estimated from few doses,"NUAK2; compound concentrations:100 nM and 1000 nM (sheet 'Lestaurtinib' of Supplementary Table 1),run:Lestaurtinib_02438_R1,Plate:MR008",22.1 nM
same,potency estimated from few doses,"NUAK2; compound concentrations:100 nM and 1000 nM (sheet 'Lestaurtinib' of Supplementary Table 1),run:Lestaurtinib_02443_R1,Plate:MR009",70 nM
same,potency estimated from few doses,"NUAK2; compound concentrations:100 nM and 1000 nM (sheet 'Lestaurtinib' of Supplementary Table 1),run:Lestaurtinib_02443_R2,Plate:MR009",75.5 nM
same,potency estimated from few doses,"NUAK2; compound concentrations:100 nM and 1000 nM (sheet 'Lestaurtinib' of Supplementary Table 1),run:Lestaurtinib_02443_R3,Plate:MR009",696 nM
same,potency estimated from few doses,"NUAK2; compound concentrations:100 nM and 1000 nM (sheet 'Lestaurtinib' of Supplementary Table 1),run:Lestaurtinib_02473_R2,Plate:MR010",100 nM
same,potency estimated from few doses,"NUAK2; compound concentrations:100 nM and 1000 nM (sheet 'Lestaurtinib' of Supplementary Table 1),run:Lestaurtinib_02473_R3,Plate:MR010",53.1 nM
same,potency estimated from few doses,"NUAK2; compound concentrations:100 nM and 1000 nM (sheet 'Lestaurtinib' of Supplementary Table 1),run:Lestaurtinib_02482_R1,Plate:MR011",165 nM
same,potency estimated from few doses,"NUAK2; compound concentrations:100 nM and 1000 nM (sheet 'Lestaurtinib' of Supplementary Table 1),run:Lestaurtinib_02482_R2,Plate:MR011",98 nM
same,potency estimated from few doses,"NUAK2; compound concentrations:100 nM and 1000 nM (sheet 'Lestaurtinib' of Supplementary Table 1),run:Lestaurtinib_02482_R3,Plate:MR011",133 nM
same,potency estimated from few doses,"NUAK2; compound concentrations:100 nM and 1000 nM (sheet 'Lestaurtinib' of Supplementary Table 1),run:Lestaurtinib_02487_R1,Plate:MR012",87.5 nM
same,potency estimated from few doses,"NUAK2; compound concentrations:100 nM and 1000 nM (sheet 'Lestaurtinib' of Supplementary Table 1),run:Lestaurtinib_02487_R2,Plate:MR012",208 nM
same,potency estimated from few doses,"NUAK2; compound concentrations:100 nM and 1000 nM (sheet 'Lestaurtinib' of Supplementary Table 1),run:Lestaurtinib_02487_R3,Plate:MR012",85.6 nM
same,potency estimated from few doses,"NUAK2; compound concentrations:100 nM and 1000 nM (sheet 'Lestaurtinib' of Supplementary Table 1),run:Lestaurtinib_02496_R1,Plate:MR013",931 nM
same,potency estimated from few doses,"NUAK2; compound concentrations:100 nM and 1000 nM (sheet 'Lestaurtinib' of Supplementary Table 1),run:Lestaurtinib_02496_R3,Plate:MR013",50.7 nM
same,potency estimated from few doses,"NUAK2; compound concentrations:100 nM and 1000 nM (sheet 'Lestaurtinib' of Supplementary Table 1),run:Lestaurtinib_02566_R3,Plate:MR014",517 nM
same,potency estimated from few doses,"NUAK2; compound concentrations:100 nM and 1000 nM (sheet 'Lestaurtinib' of Supplementary Table 1),run:Lestaurtinib_02572_R1,Plate:MR015",368 nM
same,potency estimated from few doses,"NUAK2; compound concentrations:100 nM and 1000 nM (sheet 'Lestaurtinib' of Supplementary Table 1),run:Lestaurtinib_02572_R2,Plate:MR015",96.7 nM
same,potency estimated from few doses,"NUAK2; compound concentrations:100 nM and 1000 nM (sheet 'Lestaurtinib' of Supplementary Table 1),run:Lestaurtinib_02584_R1,Plate:MR017",207 nM
same,potency estimated from few doses,"NUAK2; compound concentrations:100 nM and 1000 nM (sheet 'Lestaurtinib' of Supplementary Table 1),run:Lestaurtinib_02584_R3,Plate:MR017",259 nM
same,potency estimated from few doses,"NUAK2; compound concentrations:100 nM and 1000 nM (sheet 'Lestaurtinib' of Supplementary Table 1),run:Lestaurtinib_02601_R3,Plate:MR018",396 nM
same,potency estimated from few doses,"NUAK2; compound concentrations:100 nM and 1000 nM (sheet 'Lestaurtinib' of Supplementary Table 1),run:Lestaurtinib_02606_R1,Plate:MR019",140 nM
same,potency estimated from few doses,"NUAK2; compound concentrations:100 nM and 1000 nM (sheet 'Lestaurtinib' of Supplementary Table 1),run:Lestaurtinib_02606_R2,Plate:MR019",121 nM
same,potency estimated from few doses,"NUAK2; compound concentrations:100 nM and 1000 nM (sheet 'Lestaurtinib' of Supplementary Table 1),run:Lestaurtinib_02606_R3,Plate:MR019",154 nM
same,potency estimated from few doses,"NUAK2; compound concentrations:100 nM and 1000 nM (sheet 'Lestaurtinib' of Supplementary Table 1),run:Lestaurtinib_02624_R1,Plate:MR020",92.2 nM
same,potency estimated from few doses,"NUAK2; compound concentrations:100 nM and 1000 nM (sheet 'Lestaurtinib' of Supplementary Table 1),run:Lestaurtinib_02624_R2,Plate:MR020",93.3 nM
same,potency estimated from few doses,"NUAK2; compound concentrations:100 nM and 1000 nM (sheet 'Lestaurtinib' of Supplementary Table 1),run:Lestaurtinib_02624_R3,Plate:MR020",72.9 nM
same,potency estimated from few doses,"NUAK2; compound concentrations:100 nM and 1000 nM (sheet 'Lestaurtinib' of Supplementary Table 1),run:Lestaurtinib_02741_R1,Plate:MR023",140 nM
same,potency estimated from few doses,"NUAK2; compound concentrations:100 nM and 1000 nM (sheet 'Lestaurtinib' of Supplementary Table 1),run:Lestaurtinib_02741_R2,Plate:MR023",124 nM
same,potency estimated from few doses,"NUAK2; compound concentrations:100 nM and 1000 nM (sheet 'Lestaurtinib' of Supplementary Table 1),run:Lestaurtinib_02741_R3,Plate:MR023",115 nM
same,potency estimated from few doses,"NUAK2; compound concentrations:100 nM and 1000 nM (sheet 'Lestaurtinib' of Supplementary Table 1),run:Lestaurtinib_02748_R3,Plate:MR024",59.8 nM
same,potency estimated from few doses,"NUAK2; compound concentrations:100 nM and 1000 nM (sheet 'Lestaurtinib' of Supplementary Table 1),run:Lestaurtinib_02752_R2,Plate:MR025",68.5 nM
same,potency estimated from few doses,"NUAK2; compound concentrations:100 nM and 1000 nM (sheet 'Lestaurtinib' of Supplementary Table 1),run:Lestaurtinib_02765_R1,Plate:MR026",298 nM
same,potency estimated from few doses,NUAK2; [1],316 nM
same,potency estimated from few doses,"NUAK2; compound concentrations:100 nM and 1000 nM (sheet 'Lestaurtinib' of Supplementary Table 1),run:Lestaurtinib_02765_R3,Plate:MR026",88.4 nM
same,potency estimated from few doses,NUAK2; [2],58.5 nM
same,potency estimated from few doses,NUAK2; [3],89.9 nM
same,potency estimated from few doses,NUAK2; [4],66.1 nM
same,potency estimated from few doses,"NUAK2; compound concentrations:100 nM and 1000 nM (sheet 'Lestaurtinib' of Supplementary Table 1),run:Lestaurtinib_02768_R3,Plate:MR028",146 nM
same,potency estimated from few doses,NUAK2; [5],93.4 nM
same,potency estimated from few doses,NUAK2; [6],95.4 nM
same,potency estimated from few doses,"NUAK2; compound concentrations:100 nM and 1000 nM (sheet 'Lestaurtinib' of Supplementary Table 1),run:Lestaurtinib_02795_R3,Plate:MR022",154 nM
same,potency estimated from few doses,"NUAK2; compound concentrations:100 nM and 1000 nM (sheet 'Lestaurtinib' of Supplementary Table 1),run:Lestaurtinib_02802_R2,Plate:MR029",79.5 nM
same,potency estimated from few doses,NUAK2; [7],69.5 nM
same,potency estimated from few doses,"NUAK2; compound concentrations:100 nM and 1000 nM (sheet 'Lestaurtinib' of Supplementary Table 1),run:Lestaurtinib_02896_R1,Plate:MR030",90.1 nM
same,potency estimated from few doses,NUAK2; [8],130 nM
